Results: the supplement of paper PMC4709259
Structures can show the parent of a compound that is named as a salt. ± gives the standard deviation.

system: Jurkat; experiment: mean cell size (FSC-A) relative to DMSO control (fraction of control); higher = larger cells; details: 48 h
How it was run: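 Jurkat cells seeded at 600 cells/µl were incubated 1 h, then exposed for 48h to the Enzo Screen-Well FDA Approved Drug Library v2.0 at 25µM in 0.9% (v/v) final DMSO. Drugs that cut counts below 20% of controls were diluted 10-fold and retested, down to 25nM. Cell count and mean cell size (forward scatter area) were read on an Accuri C6 flow cytometer, relative to solvent-only controls. Plates held 6-12 controls; values are means of 3 biological replicates.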

How did the mean cell size turn out when `COc1ccc(C(CN(C)C)C2(O)CCCCC2)cc1` (centres undefined) [Venlafaxine·HCl] (concentration: 25 µM) was run?
Its mean cell size is 0.987 ± 0.021.

Which mean cell size does the source give for `COc1cc2c(cc1OC)C1CC(=O)C(CC(C)C)CN1CC2` (centres undefined) [Tetrabenazine] (concentration: 25 µM) here?
The mean cell size was 0.921 ± 0.031.

How did the mean cell size turn out when `O=[N+]([O-])O[C@H]1CO[C@H]2[C@@H]1OC[C@H]2O[N+](=O)[O-]` [Isosorbide Dinitrate] (concentration: 25 µM) was run?
Its mean cell size is 0.945 ± 0.023.

For `Cl[C@H]1[C@H](Cl)[C@@H](Cl)[C@@H](Cl)[C@H](Cl)[C@H]1Cl` [Lindane] (concentration: 25 µM), which mean cell size is on record?
The mean cell size was 0.981 ± 0.037.

For `COc1cc([C@@H]2c3cc4c(cc3[C@H](O)[C@H]3COC(=O)[C@H]23)OCO4)cc(OC)c1OC` [Podofilox] (concentration: 25 nM), which mean cell size is on record?
The mean cell size was 0.863 ± 0.026.

Which mean cell size does the source give for `CN1C[C@H](C(=O)N[C@]2(C)O[C@@]3(O)[C@@H]4CCCN4C(=O)[C@H](Cc4ccccc4)N3C2=O)C[C@@H]2c3cccc4[nH]cc(c34)C[C@H]21` [Dihydroergotamine Mesylate] (concentration: 25 µM) here?
Its mean cell size is 1 ± 0.027.

With `NCC(CC(=O)O)c1ccc(Cl)cc1` (centres undefined) [Baclofen] (concentration: 25 µM) as the compound, how does the mean cell size read?
The mean cell size was 0.985 ± 0.044.

With `O=C1Nc2ccc(Cl)cc2C(c2ccccc2)=NC1O` (centres undefined) [Oxazepam] (concentration: 25 µM) as the compound, how does the mean cell size read?
The mean cell size was 0.938 ± 0.029.

For `COc1ccc2c(c1)[C@]13CCCC[C@@H]1[C@H](C2)N(C)CC3` [Dextromethorphan] (concentration: 25 µM), which mean cell size is on record?
The mean cell size was 0.936 ± 0.022.

Which mean cell size does the source give for `CC(=O)O[C@H]1C[C@@H]2CC[C@@H]3[C@H](CC[C@@]4(C)[C@H]3C[C@H]([N+]3(C)CCCCC3)[C@@H]4OC(C)=O)[C@@]2(C)C[C@@H]1[N+]1(C)CCCCC1` [Pancuronium·2Br] (concentration: 25 µM) here?
The mean cell size was 0.963 ± 0.015.

With `CC(NC(C)(C)C)C(=O)c1cccc(Cl)c1` (centres undefined) [Bupropion] (concentration: 25 µM) as the compound, how does the mean cell size read?
Its mean cell size is 0.935 ± 0.011.

`CC1(C)C(C=C(Cl)Cl)C1C(=O)OCc1cccc(Oc2ccccc2)c1` (centres undefined) [Permethrin] (concentration: 25 µM) was tested. Which mean cell size did it give?
Its mean cell size is 1.03 ± 0.068.

For `CC[C@@H](C(N)=O)N1CCCC1=O` [Levetiracetam] (concentration: 25 µM), which mean cell size is on record?
Its mean cell size is 0.968 ± 0.018.

How did the mean cell size turn out when `CC(C)C[C@H]1C(=O)N2CCC[C@H]2[C@]2(O)O[C@](NC(=O)[C@@H]3C=C4c5cccc6[nH]c(Br)c(c56)C[C@H]4N(C)C3)(C(C)C)C(=O)N12` [Bromocriptine Mesylate] (concentration: 25 µM) was run?
The mean cell size was 0.939 ± 0.031.

Which mean cell size does the source give for `Nc1ccncc1` [Dalfampridine (4-Aminopyridine)] (concentration: 25 µM) here?
Its mean cell size is 0.999 ± 0.044.

Which mean cell size does the source give for `CC1C=CC=CCCC=CC=CC=CC=CC(OC2OC(C)C(O)C(N)C2O)CC2OC(O)(CC(O)C(O)CCC(O)CC(O)CC(O)CC(=O)OC(C)C(C)C1O)CC(O)C2C(=O)O` (centres undefined) [Nystatin] (concentration: 25 µM) here?
Its mean cell size is 0.8944 ± 0.0084.

With `CCCC(C)(COC(N)=O)COC(N)=O` [Meprobamate (Schedule Iv)] (concentration: 25 µM) as the compound, how does the mean cell size read?
The mean cell size was 1.08 ± 0.036.

`C[C@]12CC[C@@H]3c4ccc(OC(=O)N(CCCl)CCCl)cc4CC[C@H]3[C@@H]1CC[C@@H]2OP(=O)(O)O` [Estramustine Phosphate·Na] (concentration: 25 µM) was tested. Which mean cell size did it give?
Its mean cell size is 0.958 ± 0.045.

How did the mean cell size turn out when `Oc1ccc2c3c1O[C@H]1[C@@H](O)CC[C@@]4(O)[C@@H](C2)N(CC2CCC2)CC[C@]314` [Nalbuphine·HCl Dihydrate] (concentration: 25 µM) was run?
The mean cell size was 0.955 ± 0.048.

`CN(C)C(=O)Oc1ccc[n+](C)c1` [Pyridostigmine Bromide] (concentration: 25 µM) was tested. Which mean cell size did it give?
The mean cell size was 0.986 ± 0.027.

For `COc1cccc(C2(O)CCCCC2CN(C)C)c1` (centres undefined) [Tramadol·HCl] (concentration: 25 µM), which mean cell size is on record?
Its mean cell size is 0.938 ± 0.042.

How did the mean cell size turn out when `CC(O)(CS(=O)(=O)c1ccc(F)cc1)C(=O)Nc1ccc(C#N)c(C(F)(F)F)c1` (centres undefined) [Bicalutamide] (concentration: 25 µM) was run?
The mean cell size was 0.973 ± 0.027.

Which mean cell size does the source give for `CN1[C@@H]2C[C@@H](OC(=O)[C@H](CO)c3ccccc3)C[C@H]1[C@@H]1O[C@@H]12` [Scopolamine·HBr] (concentration: 25 µM) here?
Its mean cell size is 1 ± 0.061.

With `O=C1Nc2ccc(Cl)cc2C(c2ccccc2Cl)=NC1O` (centres undefined) [Lorazepam] (concentration: 25 µM) as the compound, how does the mean cell size read?
The mean cell size was 0.927 ± 0.03.

Which mean cell size does the source give for `C=CCN1CC[C@]23c4c5ccc(O)c4O[C@H]2C(=O)CC[C@@]3(O)[C@H]1C5` [Naloxone·HCl] (concentration: 25 µM) here?
Its mean cell size is 0.947 ± 0.018.

Which mean cell size does the source give for `CN1C(=O)C(O)N=C(c2ccccc2)c2cc(Cl)ccc21` (centres undefined) [Temazepam] (concentration: 25 µM) here?
The mean cell size was 0.805 ± 0.037.

With `C#CCN(C)[C@H](C)Cc1ccccc1` [Selegiline·HCl] (concentration: 25 µM) as the compound, how does the mean cell size read?
The mean cell size was 0.9392 ± 0.0074.

With `CN1C(=O)CC(=O)N(c2ccccc2)c2cc(Cl)ccc21` [Clobazam] (concentration: 25 µM) as the compound, how does the mean cell size read?
The mean cell size was 0.984 ± 0.032.

Which mean cell size does the source give for `CN1CCN(C(=O)O[C@H]2c3nccnc3C(=O)N2c2ccc(Cl)cn2)CC1` [Eszopiclone] (concentration: 25 µM) here?
The mean cell size was 1.01 ± 0.025.

With `O=C(O)CCCc1ccc(N(CCCl)CCCl)cc1` [Chlorambucil] (concentration: 250 nM) as the compound, how does the mean cell size read?
The mean cell size was 0.945 ± 0.019.

How did the mean cell size turn out when `Cc1c(N)nc(C(CC(N)=O)NCC(N)C(N)=O)nc1C(=O)NC(C(=O)NC(C)C(O)C(C)C(=O)NC(C(=O)NCCc1nc(-c2nc(C(=O)NCCC[S+](C)C)cs2)cs1)C(C)O)C(O[C@@H]1O[C@@H](CO)[C@@H](O)[C@H](O)[C@@H]1O[C@H]1O[C@H](CO)[C@@H](O)[C@H](OC(N)=O)[C@@H]1O)c1cnc[nH]1` (some centres undefined) [Bleomycin Sulfate] (concentration: 2.5 µM) was run?
Its mean cell size is 1.33 ± 0.048.

Which mean cell size does the source give for `NCCCNCCSP(=O)(O)O` [Amifostine] (concentration: 25 µM) here?
Its mean cell size is 0.95 ± 0.036.

With `CN(C)[C@@H]1C(=O)C(C(N)=O)=C(O)[C@@]2(O)C(=O)C3=C(O)c4c(O)cccc4[C@@](C)(O)[C@H]3C[C@@H]12` [Tetracycline] (concentration: 25 µM) as the compound, how does the mean cell size read?
The mean cell size was 0.998 ± 0.064.

For `O=P1(N(CCCl)CCCl)NCCCO1` (centres undefined) [Cyclophosphamide (Free Base)] (concentration: 25 µM), which mean cell size is on record?
Its mean cell size is 1.01 ± 0.051.
